The record followed here is PubChem BioAssay (NCATS).

Records with an inconclusive call do not appear. Active and inactive are the calls of the source. Calls come from the whole dose curve; as a rule, active = well fitted curve in the direction sought with a large enough effect; inconclusive = small, poorly fitted or top-dose-only effect, or another doubt; inactive = no such curve, though single readings can be large; an effect the other way counts as inactive or inconclusive.

One experiment addresses Furin (Homo sapiens) (UniProt P09958). Kind of experiment: Furin counterscreen qHTS for Zika virus inhibitors (AID 1347149). Note: nearly all actives have a fitted effect of over 70% in size. Note: potency is the fitted concentration of half-maximal effect. The essentials:
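Fluorogenic cleavage of BOC-RVRR-AMC (2 microM final, Km ~15 µM) was monitored (ex 340, em 450 nm) at 37C after 15 min RT preincubation of 5 nM furin with compounds in HEPES pH 7.0 buffer with CaCl2 and Triton X-100. Percent inhibition was fitted to a 4-parameter Hill curve.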

The nature of experiment [1]: qHTS of pediatric cancer cell lines to identify multiple opportunities for drug repurposing: Primary screen for BT-12 cells (AID 1347101). Note: nearly all actives have a fitted effect of over 25% in size. The essentials: (§1)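 Cells (500-1,000/well) rested 5 h, then received compounds for 48 h; metabolically active cells were measured by CellTiter-Glo luminescence. Final concentrations spanned up to 46 µM (MIPE, 11-point) or 0.59 nM-46 µM (NPC, 8-point) in primary screens, 11-point in follow-ups.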
A general note: qHTS replaces the single test concentration by a dilution series.

A short description of experiment [2]: qHTS of pediatric cancer cell lines to identify multiple opportunities for drug repurposing: Primary screen for Rh18 cells (AID 1347102). Note: nearly all actives have a fitted effect of over 65% in size. The essentials: (§2)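 Viability after 48 h compound treatment at 37C, 500-1,000 cells/well, read as ATP luminescence with CellTiter-Glo. Primary screens used 11-point (MIPE, 0.78 nM-46 µM) or 8-point (NPC, 0.59 nM-46 µM) final concentrations; follow-up screens used 11-point dilutions.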

Experiment [3] in a line: qHTS of pediatric cancer cell lines to identify multiple opportunities for drug repurposing: Primary screen for OHS-50 cells (AID 1347103). Note: nearly all actives have a fitted effect of over 40% in size. The essentials: as §1
Experiment [4] in a line: qHTS of pediatric cancer cell lines to identify multiple opportunities for drug repurposing: Primary screen for RD cells (AID 1347104). Note: nearly all actives have a fitted effect of over 55% in size. In short, it runs like this: (§3)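 Quantitative HTS format: each compound titrated (MIPE 11 points from 0.78 nM, NPC 8 points from 0.59 nM) onto cells plated 5 hours earlier. After 48 h at 37 degrees C, CellTiter-Glo luminescence was recorded.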

Experiment [5] in a line: qHTS of pediatric cancer cell lines to identify multiple opportunities for drug repurposing: Primary screen for MG 63 (6-TG R) cells (AID 1347105). Note: nearly all actives have a fitted effect of over 50% in size. The essentials: as §3
The nature of experiment [6]: qHTS of pediatric cancer cell lines to identify multiple opportunities for drug repurposing: Primary screen for control Hh wild type fibroblast cells (AID 1347106).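 Note: series mostly up to about 46 µM; a drop in luminescence marks cytotoxicity and a rise apparent proliferation; nearly all actives have a fitted effect of over 55% in size.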 An excerpt:
Drug repurposing or repositioning has been offered as a strategy for drug development in oncology programs. This approach has special potential for childhood cancers and other rare or orphan diseases, where the expected return on new drug development has been a disincentive to pharmaceuticals.
In this project we exploit the poly-pharmacology of drugs to discover new indications via phenotypic screening of a panel of 19 well-characterized cell lines derived from solid tumors seen in children and adolescents. The goal is to identify approved drugs with previously unrecognized anticancer properties that has the potential to reveal new mechanisms and biological processes involved in carcinogenesis or drug resistance. We employed a titration-based paradigm (quantitative high-throughput screening or qHTS), where all compounds were tested at multiple concentrations for their effect on cell viability. […] We screened the NIH Chemical Genomics Center (NCGC) Pharmaceutical Collection (NPC) and Mechanism Interrogation Plate (MIPE) small molecule collections of approved and investigational compounds against these cell lines; and measured metabolically active cells after 48 hours of compound treatment as a proxy for cell viability. […]
[1] Shen, M et al. Quantitative high-throughput phenotypic screening of pediatric cancer cell lines identifies multiple opportunities for drug repurposing. […]

Experiment [7] in a line: qHTS of pediatric cancer cell lines to identify multiple opportunities for drug repurposing: Primary screen for Rh30 cells (AID 1347107). Note: series mostly up to about 46 µM; nearly all actives have a fitted effect of over 75% in size. In short, it runs like this:
as §2

A short description of experiment [8]: qHTS of pediatric cancer cell lines to identify multiple opportunities for drug repurposing: Primary screen for Rh41 cells (AID 1347108).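 Note: series mostly up to about 46 µM; luminescence drop marks cytotoxic hits; nearly all actives have a fitted effect of over 70% in size.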 In short, it runs like this: as §3
Experiment [9] deals with N-terminal Xaa-Pro-Lys N-methyltransferase 1 (Homo sapiens) (UniProt Q9BV86). Kind of experiment: qHTS Assay for Inhibitors of N-terminal methyltransferase 1 (NTMT1): LOPAC validation of the NTMT1 SAHH-coupled ThioGlo3 Assay (AID 1347143).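 Note: SAH from peptide methylation measured as thiol fluorescence via SAHH coupling and ThioGlo3; potency is the fitted concentration of half-maximal effect; nearly all actives have a fitted effect of over 70% in size.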 The following applies: recombinant NTMT1, SAHH-coupled ThioGlo3 fluorescence. The essentials:
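Recombinant human NTMT1 (125nM) was pre-incubated 1 min at room temperature with compounds over a concentration range, then a mix of 100uM SAM, 10uM SAHH and 15uM ThioGlo3 (concentrations in added reagent) was added. ThioGlo3 fluorescence (ex 340/em 450nm) after 30 min was normalized to the initial reading.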

Chain of Furin (Homo sapiens) (P09958 whole entry, looked up): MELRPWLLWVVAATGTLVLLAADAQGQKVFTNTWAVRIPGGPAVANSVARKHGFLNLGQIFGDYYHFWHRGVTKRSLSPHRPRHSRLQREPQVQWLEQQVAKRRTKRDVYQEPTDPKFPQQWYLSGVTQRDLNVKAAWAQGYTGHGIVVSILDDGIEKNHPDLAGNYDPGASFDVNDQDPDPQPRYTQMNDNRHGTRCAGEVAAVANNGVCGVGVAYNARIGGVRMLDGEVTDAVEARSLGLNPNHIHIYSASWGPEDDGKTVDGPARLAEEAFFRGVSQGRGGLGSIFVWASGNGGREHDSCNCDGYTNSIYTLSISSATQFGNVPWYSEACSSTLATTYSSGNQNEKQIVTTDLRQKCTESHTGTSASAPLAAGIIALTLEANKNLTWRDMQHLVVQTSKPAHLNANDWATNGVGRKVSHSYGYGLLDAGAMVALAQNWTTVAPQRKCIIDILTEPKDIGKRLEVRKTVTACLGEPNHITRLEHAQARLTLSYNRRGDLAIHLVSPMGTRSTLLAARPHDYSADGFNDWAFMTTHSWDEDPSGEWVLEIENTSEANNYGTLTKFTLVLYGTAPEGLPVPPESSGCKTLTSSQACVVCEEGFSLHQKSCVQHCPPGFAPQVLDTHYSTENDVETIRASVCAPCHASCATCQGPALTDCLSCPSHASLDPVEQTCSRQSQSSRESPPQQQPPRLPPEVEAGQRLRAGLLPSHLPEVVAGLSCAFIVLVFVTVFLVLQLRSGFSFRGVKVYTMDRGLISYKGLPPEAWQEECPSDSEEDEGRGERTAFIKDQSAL
Chain of N-terminal Xaa-Pro-Lys N-methyltransferase 1 (Homo sapiens) (Q9BV86 whole entry, looked up): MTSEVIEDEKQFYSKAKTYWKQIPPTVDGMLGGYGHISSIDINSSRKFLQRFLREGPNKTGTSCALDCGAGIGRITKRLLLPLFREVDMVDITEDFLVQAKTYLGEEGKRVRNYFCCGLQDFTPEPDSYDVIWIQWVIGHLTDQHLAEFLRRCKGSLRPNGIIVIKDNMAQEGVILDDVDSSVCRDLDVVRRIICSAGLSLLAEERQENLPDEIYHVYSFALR

Consider `C=C1CC[C@@H]2[C@](C)(CO[C@@H]3O[C@H](CO)[C@@H](O)[C@H](O)[C@H]3O)CCC[C@@]2(C)[C@@H]1CCC1=CCOC1=O`, for which, in the experiment with Furin (Homo sapiens), the Potency result is “inactive”.

Consider `N#CC1C(=O)Nc2scc(-c3ccc(-c4ccccc4O)cc3)c2C1=O` (stereo not drawn), for which the Potency entry with Furin (Homo sapiens) is “inactive”.

As to `CC(=O)OC(C)OC(=O)C(C)c1ccc(-c2ccccc2)c(F)c1` (stereo not drawn), the result in experiment [1], in experiment [2], in experiment [3], in experiment [4], in experiment [5] and in [6] was inactive. The result in [7] and in experiment [8] was inactive.

For `O=C(O)c1cnn(-c2nc3cc(OC(F)(F)F)c(Cl)cc3[nH]2)c1`, the Potency with Furin (Homo sapiens) was 90.2 µM (active).

For `O=C(O)c1cc(O)c2cccc(O)c2c1O[C@@H]1O[C@H](CO)[C@@H](O)[C@H](O)[C@H]1O`, the Potency in the experiment with Furin (Homo sapiens) is 34.3 µM (active).

As for `Nc1c(N=Nc2ccc(-c3ccc(N=Nc4cc(S(=O)(=O)O)c5ccccc5c4N)cc3)cc2)cc(S(=O)(=O)O)c2ccccc12`, the Potency in the experiment with Furin (Homo sapiens) was 37.3 µM (active).

Regarding `O=C(/C=C/c1c(C(=O)O)[nH]c2cc(Cl)cc(Cl)c12)Nc1ccccc1`, the Potency entry with Furin (Homo sapiens) was “inactive”.

On to `CC(C)C(=O)c1cn(CC(=O)COc2ccc(Oc3ccccc3)cc2)c2ccc(C(=O)O)cc12`, for which, in the experiment with Furin (Homo sapiens), the Potency entry is “inactive”.

As for `CC(C)N=c1cc2n(-c3ccc(Cl)cc3)c3ccccc3nc-2cc1Nc1ccc(Cl)cc1`, the Potency result in the experiment with Furin (Homo sapiens) was “inactive”.

Regarding `CN1Cc2c(N)cccc2C(c2ccccc2)C1` (stereo not drawn), the compound was called inactive in experiment [1], in experiment [2], in experiment [3], in experiment [4], in experiment [5] and in experiment [6]. In addition, the outcome in experiment [7] and in experiment [8] was inactive. Besides, the Potency in experiment [9] was 35.5 µM (active).

Regarding `CC(C)C1=CCC(C)(O)C(OC2OC(CO)C(O)C(O)C2O)C1` (stereo not drawn), the Potency result in the experiment with Furin (Homo sapiens) is “inactive”.

As to `O=S(=O)(O)c1ccc2c(N=Nc3ccc(S(=O)(=O)O)c4ccccc34)c(O)c(S(=O)(=O)O)cc2c1`, in the experiment with Furin (Homo sapiens), the Potency result was “inactive”.

In the case of `CCOc1c2c(c(OCC)c3ccccc13)C(=O)N(c1ccc(CC(=O)NS(=O)(=O)c3ccccc3)cc1)C2`, in the experiment with Furin (Homo sapiens), the Potency result is “inactive”.
